Source: PubChem (National Center for Advancing Translational Sciences (NCATS))
Hits are enriched below; roughly 9.2% of the tested compounds scored in any of these assays.
ELG1 repair inh – blocks ELG1-dependent DNA repair in HEK293T cells; HEK293T ELG1-luciferase reporter, luminescence, 16 h; DNA damage induced by 5-fluorouridine; Potency, µM (top dose mostly 46.1 µM), without a hit: top-dose activity change, negative = inhibition, actives largely listed as inhibitors; 330,000 tested, 2.3% active; AID 504467; note: % is set by controls: 0 for no effect and ±100 for the full control effect; nearly all actives have a fitted effect of over 55% in size
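DMSO vehicle served as the neutral condition. Each well held 2,000 cells given 5-fluorouridine plus compound; after 16 hr at 37 °C/5% CO2, ONE-Glo was added and luciferase measured 30 min later.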
ELG1 genotox – induces genotoxicity in HEK293T cells with luciferase-tagged ELG1 | HEK293T ELG1-luciferase reporter, luminescence, 16 h | Potency, µM (titrated, usually from 46 µM), for the others: top-dose activity change, positive = activation, usual class: activators | 330,000 tested, 1.3% active | AID 504466; note: % of control where 0% means no effect; nearly all actives have a fitted effect of over 60% in size
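Step 1: seed 2,000 HEK293T ELG1-luciferase cells per well. Step 2: add compound or DMSO, incubate 16 hr at 37 °C. Step 3: ONE-Glo, 30 min at room temperature, read luminescence.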
SMN2 splice enh – SMN2 splice variant enhancement | HEK293 SMN2-luciferase splicing reporter, luminescence, 30-36 h | Potency, µM (series often up to 46.1 µM), for the others: top-dose activity change, positive = activation, hits mostly activators | AID 1458 | 210,000 tested, 2.8% active; note: % of control where 0% means no effect; nearly all actives have a fitted effect of over 55% in size
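HEK293 cells carry an SMN2 […]–luciferase reporter in which exon 7 inclusion puts luciferase in frame. Cells were plated 10-12 h before compound addition, then incubated 30-36 h at 37C. ONE-Glo luminescence was read; sodium butyrate at 4.5 mM final served as control.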
Rab9 promoter act – activators of Rab9 promoter | Huh7 Rab9 promoter-luciferase reporter, luminescence, 24 h | Potency, µM (top dose mostly 9.22 µM), for the others: top-dose activation, negative = inhibition, most hits filed as activators | 320,000 tested, 2.8% active | AID 485297; note: % of control where 0% means no effect; nearly all actives have a fitted effect of over 60% in size
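Luminescence read-out: Huh7 cells stably expressing Rab9-luciferase, treated 24 h with compound at 37 °C, then lysed with luciferase reagent for 10 min at ambient before reading.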
NPC1 prom act – activators of NPC1 promoter; 320,000 tested, 2.4% active; Huh7 NPC1 promoter luciferase reporter, 24 h; Potency, µM (doses to about 9.22 µM), for inactives: at the highest dose activation, most hits filed as activators; AID 485313; note: % of control where 0% means no effect; nearly all actives have a fitted effect of over 60% in size
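Luciferase expression driven by the NPC1 promoter was measured in stably transfected Huh7 cells after a 24 h compound incubation, using a luciferase reagent and a luminescence read.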
FLuc modulator – firefly luciferase modulation, counter-screen for miR-21 project. P08659. purified FLuc, Km substrates, luminescence inhibition. Potency, µM (top dose mostly 57.5 µM), inactives show at the highest dose activity change, negative = inhibition, usual class: inhibitors. 360,000 tested, 6.9% active;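 note: plate controls were vehicle for no effect and reference inhibitor for full effect; nearly all actives have a fitted effect of over 55% in size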
Target sequence (P08659 whole entry, looked up): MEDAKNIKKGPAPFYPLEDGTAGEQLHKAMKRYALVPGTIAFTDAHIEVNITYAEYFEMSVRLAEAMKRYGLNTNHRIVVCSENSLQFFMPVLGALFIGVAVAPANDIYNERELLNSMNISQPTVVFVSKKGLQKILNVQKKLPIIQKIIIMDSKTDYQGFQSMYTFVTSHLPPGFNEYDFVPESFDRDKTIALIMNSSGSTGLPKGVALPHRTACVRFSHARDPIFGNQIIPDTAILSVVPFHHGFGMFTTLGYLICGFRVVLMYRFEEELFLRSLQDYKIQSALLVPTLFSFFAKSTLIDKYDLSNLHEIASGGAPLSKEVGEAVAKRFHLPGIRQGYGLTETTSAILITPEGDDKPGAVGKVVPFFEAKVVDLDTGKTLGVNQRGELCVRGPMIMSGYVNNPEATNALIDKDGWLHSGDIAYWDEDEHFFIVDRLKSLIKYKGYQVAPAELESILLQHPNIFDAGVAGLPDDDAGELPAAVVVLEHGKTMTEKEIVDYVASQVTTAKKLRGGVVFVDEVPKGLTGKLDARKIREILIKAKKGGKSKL
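Purified P. pyralis luciferase, 10 nM final, with Km-level 10 uM D-luciferin and 10 uM ATP in 50 mM Tris acetate pH 7.5, 10 mM Mg acetate, 0.01% Tween-20, 0.05% BSA; 6-point qHTS titration about 60 µM downward; luminescence read.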
* marks the source's active call; other numbers are inactive results; ? = inconclusive; / = no result given. Calls come from the whole dose curve; as a rule, active = well fitted curve in the direction sought with a large enough effect; inconclusive = small, poorly fitted or top-dose-only effect, or another doubt; inactive = no such curve, though single readings can be large; an effect the other way counts as inactive or inconclusive. Potency is the fitted concentration of half-maximal effect.

SMILES	ELG1 repair inh	ELG1 genotox	SMN2 splice enh	Rab9 promoter act	NPC1 prom act	FLuc modulator
CCCC1Oc2ccccc2C(=O)N(CC(=O)c2ccc3c(c2)OCCO3)C1=O (stereo unspecified)	?	?	/	?	30%	6µM*
O=C(NC(=S)NCc1ccc(-c2nc3ccccc3s2)cc1)c1ccco1	?	16µM*	/	4µM*	3.2µM*	2.7µM*
COC1=CC(=O)C(O)=C/C1=C\C=C\c1ccccc1	/	/	-20%	/	/	/
CCOC(=O)CC(=O)CSc1nc2c(cc1C#N)CCCCC2	?	7.1µM*	?	?	21%	9.5µM*
Cc1nc2ccc(CCO)cc2s1	17%	3%	0%	-4%	-2%	-13%
CCn1nnc(NC(=O)c2cccc(-c3cc4ccccc4oc3=O)c2)n1	?	?	13µM*	2.5µM*	?	15µM*
N=c1oc2ccccc2cc1C(=O)Nc1ccc(F)cc1	?	5.2µM*	/	0.5µM*	0.79µM*	0.85µM*
Cc1ccc(Cl)cc1NC(=O)CSc1nc2c(c(=O)[nH]1)CN(Cc1ccccc1)CC2	/	/	/	/	/	-3%
CSc1ncc(C(=O)NCc2ccccc2)c(-c2ccccc2)n1	/	/	/	/	/	-6%
CCN(CC)S(=O)(=O)c1ccc2c(c1)CC(C(=O)N1CCCC1)N2C(C)=O (stereo unspecified)	1%	0%	/	0%	-7%	-1%
CCOC(=O)C1(CCOc2ccccc2)CCN(Cc2ccc(-n3cccn3)cc2)CC1	?	-2%	/	-17%	-1%	-2%
Cc1ccc2nc(NC(=O)CCNS(=O)(=O)c3cccs3)sc2c1	?	-4%	-1%	22%	17%	12µM*
CCc1c(C)nc2cc(-c3ccccc3)[nH]n2c1=O	?	?	/	?	3.2µM*	11µM*
COc1ccc2c(c1)CCc1c(C(=O)Nc3ccc(OC)c(OC)c3)noc1-2	10%	2%	-14%	16%	11%	2.4µM*
C[C@@H]1O[C@@H](OCCC(=O)O)[C@H](O)C[C@H]1O	?	-3%	/	/	/	/
CCCCCCCC(=O)C(C)C(=O)N(C)[C@H](Cc1ccc(OC)cc1)C(=O)N(C)[C@H](C(N)=O)C(C)C (stereo partly specified)	?	-5%	/	/	/	/
CC(C)NC(=O)CN(C(=O)CCC(=O)Nc1nccs1)c1ccc(C(C)C)cc1	-2%	0%	/	-3%	4%	1%
Cc1cc(C)cc(N(CCC#N)C(=O)CSc2n[nH]c(N)n2)c1	?	-9%	/	5%	2%	4%
Cc1c(C(=O)Nc2ccc(Br)cc2)cnn1C	?	?	13µM*	?	?	13µM*
CCCNc1c(F)c(F)c2c(C)c3ccccc3nc2c1F	?	?	13%	?	?	6µM*
O=C(Nc1cccc(Cl)c1)C1C2CCC3C(CCC21)C3(Cl)Cl (stereo unspecified)	26µM*	-9%	-37%	-5%	1%	-19%
Cn1c(=NC(=O)c2ccccc2[N+](=O)[O-])sc2cc(S(C)(=O)=O)ccc21	?	8.2µM*	2.2µM*	0.56µM*	0.35µM*	0.54µM*
CC(C)Cc1nn2c(=O)cc(COC(=O)c3ccc(NC(=O)CCc4ccccc4)cc3)nc2s1	/	/	/	/	/	2%
COc1ccc(C(=O)NCc2nnc(SCC(=O)Nc3ccccc3OC)n2C)cc1	11%	2%	6%	-6%	-4%	15µM*
O=C(Nc1ccccc1C(=O)N/N=C/c1ccco1)c1ccccc1	5%	0%	0%	2%	-1%	21µM*
SMILES	ELG1 repair inh	ELG1 genotox	SMN2 splice enh	Rab9 promoter act	NPC1 prom act	FLuc modulator
N#Cc1ccc(CSc2nnc(-c3cccs3)n2-c2ccccc2)cc1	21µM*	-25%	8%	1%	0%	-2%
Cc1ccc(S(=O)(=O)NCC(c2ccc3c(c2)OCO3)N2CCOCC2)cc1 (stereo unspecified)	8%	-1%	/	-1%	-2%	0%
CC(=O)N1CCC(=NNC(=O)c2cc3ccccc3cc2O)CC1	1%	5%	/	-1%	5%	?
CCCCN(C(=O)COC(=O)CSc1ccc([N+](=O)[O-])cc1)c1c(N)n(CCC)c(=O)[nH]c1=O	?	3%	/	0%	-4%	4%
Cc1nn(CC(=O)NCCC2=CCCCC2)c(C)c1S(=O)(=O)N(C)C	8%	0%	/	/	/	/
COc1ccc(N2CCN(C(=O)c3cccc(NC(=O)c4nsc5ccccc45)c3)CC2)cc1	/	/	/	/	/	9.5µM*
CCCOc1ccc(C(=O)C(CN2CCCC2)c2ccccc2)cc1 (stereo unspecified)	18µM*	-18%	-99%	-33%	-23%	0%
CN1C(=CC=C2C=C(I)C(=O)C(I)=C2)C(C)(C)c2ccccc21	?	-5%	/	-20%	-3%	21µM*
N#CCOC(=O)C1CCN(S(=O)(=O)c2ccc3c(c2)OCCO3)CC1	14%	1%	/	-5%	1%	9%
COc1ccc(CNS(=O)(=O)NCc2ccc(C)cc2)cc1OC	21µM*	-10%	-52%	-2%	-11%	1%
COc1ccc(-c2cnn3c(C)cc(C)nc23)cc1OC	/	/	/	/	/	2%
COC(=O)c1[nH]c2cc(OC)c(OC)cc2c1/C=N/Nc1ccccc1	?	8%	/	-3%	-3%	?
Cc1cccc(CC(=O)NCCN2CCCCC2)c1	?	-8%	/	0%	1%	-1%
C=CCNc1nc(Nc2ccccc2F)nc(OCC)n1	?	19%	11µM*	4µM*	4µM*	21µM*
Cc1nnc(NC(=O)c2ccc(S(=O)(=O)N3CCCCCC3)cc2)o1	-11%	2%	-36%	3%	-5%	-2%
c1ccc(-n2cnc3cc(NCc4ccccn4)ccc32)cc1	?	?	/	?	?	15µM*
Cn1c(N)c(Sc2ccc(F)cc2)c(=O)n(C)c1=O	0%	5%	13%	-5%	-2%	-1%
Clc1ccc(Cc2noc(-c3cccs3)n2)cc1	?	6.5µM*	0%	22%	?	13µM*
CCOC(=O)C1CCCN(CC(=O)Nc2nc(-c3ccccc3)cs2)C1 (stereo unspecified)	?	-5%	/	2%	-6%	-17%
O=C(Nc1ccc2nc(-c3ccccc3)oc2c1)c1ccco1	?	?	?	3.2µM*	?	21µM*
Cc1ccc(-c2nc(CCNC(=O)C(=O)Nc3ccc(C)c(C)c3)cs2)cc1	/	/	/	/	/	1%
COC(=O)C1=C(CSc2nnnn2C)NC(=O)NC1c1cc(C)ccc1C (stereo unspecified)	5%	-1%	25µM*	0%	-4%	3%
